Measurements reported in PubChem BioAssay (Tox21).
Records with an inconclusive call do not appear. Calls of active or inactive are those of the source. Unless noted, calls come from the whole dose curve; as a rule, active = well fitted curve in the direction sought with a large enough effect in the repeat runs; inconclusive = weak or mixed curves; inactive = no such curve, though single readings can be large; an effect the other way counts as inactive or inconclusive.

Experiments:
[1] = qHTS assay for small molecule agonists of the p53 signaling pathway (AID 651631; calls by dose curve; note: nearly all actives have a fitted effect of over 15% in size; note: potency is the fitted concentration of half-maximal effect)
Method in brief: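 Beta-lactamase reporter activity under p53 response elements was quantified in HCT-116 cells by FRET fluorescence, following 16 h incubation with test compounds at 37 °C and 2 h substrate development at room temperature.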

[2] = qHTS assay for small molecules that induce genotoxicity in human embryonic kidney cells expressing luciferase-tagged ATAD5 (AID 651632); note: nearly all actives have a fitted effect of over 15% in size; note: potency is the fitted concentration of half-maximal effect
Method in brief: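 Test compounds were delivered by pin tool onto HEK293T reporter cells (2,000/well) expressing ATAD5 fused to luciferase. After 16 hr at 37C, 5% CO2, Amplite was added for 30 min at room temperature and luminescence was measured.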

[3] = qHTS assay for small molecule agonists of the p53 signaling pathway - cell viability (AID 651633; calls by dose curve;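 note: p53RE-bla HCT reporter cells with a stable beta-lactamase p53 reporter; series mostly up to about 83 µM; nearly all actives have a fitted effect of over 30% in size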)
Method in brief: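 Viability counter-read: CellTiter-Glo luminescence (30 min, room temperature) in the same p53RE-bla plates. These plates had been exposed to compounds for 16 h at 37 C.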

[4] = qHTS assay for small molecules that induce genotoxicity in human embryonic kidney cells expressing luciferase-tagged ATAD5 - cell viability (AID 651634; calls by dose curve; note: nearly all actives have a fitted effect of over 25% in size)
Method in brief: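 Quantitative high-throughput format. HEK293T cells expressing ATAD5 fused to luciferase were plated at 2,000 cells/well and treated 15.5 hr with compound versus DMSO. Viability was determined by fluorescent live-cell protease substrate, 30 min at 37C.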

[5] = qHTS assay for small molecule disruptors of the mitochondrial membrane potential - cell viability (AID 720634; calls by dose curve; note: nearly all actives have a fitted effect of over 20% in size; note: potency is the fitted concentration of half-maximal effect)
Method in brief: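 Same-well counter-screen: following the MMP dye addition, CellTiter-Glo was added to 1 hr compound-treated HepG2 cells and luminescence read after 30 min at room temperature.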

[6] = qHTS assay for small molecule disruptors of the mitochondrial membrane potential (AID 720635); note: potency is the fitted concentration of half-maximal effect
Method in brief: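 Mitochondrial membrane potential tracked with Mito-MPS dye, red aggregates (ex 540/em 590 nm) against green monomers (ex 490/em 535 nm). Compound treatment 1 hr at 37C, dye 30 min in HepG2.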

[7] = qHTS assay to test for compound auto fluorescence at 590 nm (red) in HepG2 cells (AID 720674)
Method in brief: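 1 hr compound incubation on HepG2 cells, 37 C, 5% CO2; plate read ex 540 nm / em 590 nm; intensities reported as Rose Bengal sodium equivalents.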

[8] = qHTS assay to test for compound auto fluorescence at 460 nm (blue) in HEK293 cells (AID 720678)
Method in brief: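 Blue read-out at excitation 405 nm and emission 460 nm follows overnight compound exposure of HEK293 cells at 37C in 5% CO2. Activity is given as auto fluorescence equivalency to triamterene.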

[9] = qHTS assay to test for compound auto fluorescence at 590 nm (red) in HEK293 cells (AID 720679)
Method in brief: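 Red channel, Ex/Em 540/590nm; signal expressed as equivalency to Rose Bengal sodium. HEK293, 2,000 cells/well, 10% dialyzed FBS; 23 nL compound pinned after 4-5 hr attachment; overnight 37C/5% CO2 before reading.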

[10] = qHTS assay to test for compound auto fluorescence at 460 nm (blue) in HEK293 cell free culture (AID 720681)
Method in brief: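 Blue fluorescence (Ex 405/Em 460 nm, triamterene-equivalent) was read immediately after pin transfer of compound or DMSO into medium (DMEM, 10% FBS) without cells.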

[11] = qHTS assay to test for compound auto fluorescence at 535 nm (green) in HEK293 cell free culture (AID 720682)
Method in brief: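 Each library compound, or DMSO control, is added by pintool to medium alone, comprising DMEM and 10% FBS. Emission at 535 nm following 485 nm excitation is quantified against fluorescein.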

[12] = qHTS assay to test for compound auto fluorescence at 590 nm (red) in HEK293 cell free culture (AID 720683)
Method in brief: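 Red-channel autofluorescence of compounds in culture medium (DMEM, 10% FBS), no cells, measured at 540/590 nm. Rose Bengal sodium is the reference fluorophore for equivalence.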

[13] = qHTS assay to test for compound auto fluorescence at 590 nm (red) in HepG2 cell free culture (AID 720684)
Method in brief: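 Cell-free; medium MEM + 10% FBS; compound or DMSO added by pintool; read Ex 540/Em 590 nm; Rose Bengal sodium as red reference fluorophore.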

[14] = qHTS assay to test for compound auto fluorescence at 460 nm (blue) in HepG2 cell free culture (AID 720685)
Method in brief: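 Cell-free plates of MEM plus 10% FBS received 23 nL compound or DMSO vehicle; blue-channel (405/460 nm) intensity scored against triamterene as reference fluorophore.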

[15] = qHTS assay to test for compound auto fluorescence at 460 nm (blue) in HepG2 cells (AID 720687)
Method in brief: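 Blue-channel autofluorescence (Ex/Em 405/460 nm, triamterene-equivalent) was measured after 1 hr compound exposure at 37 C, 5% CO2. Cells were HepG2, plated overnight at 37 C in MEM plus 10% FBS.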

[16] = target: Glucocorticoid receptor (Homo sapiens) (UniProt P04150); assay: qHTS assay to identify small molecule agonists of the glucocorticoid receptor (GR) signaling pathway (AID 720691; active = well fitted activation curve with a large enough effect in the signal ratio in the repeat runs, not every such curve was filed as active; the % refers to the signal ratio)
Method in brief: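 A HeLa cervical cancer line expressing GR and a glucocorticoid response element-driven beta-lactamase gene is treated with compounds for 18 h; LiveBLAzer B/G FRET substrate is then applied and fluorescence read.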

[17] = target: Glucocorticoid receptor (Homo sapiens) (UniProt P04150); assay: qHTS assay to identify small molecule antagonists of the glucocorticoid receptor (GR) signaling pathway (AID 720692; active = well fitted inhibition curve with a large enough effect in the signal ratio in the repeat runs, not every such curve was filed as active; the % refers to the signal ratio)
Method in brief: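 GRE-bla HeLa line, dex-stimulated (5 nM final). Compound exposure 18 h, 37 C. Beta-lactamase FRET read after 2 h RT substrate.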

[18] = qHTS assay to test for compound auto fluorescence at 535 nm (green) in HepG2 cells (AID 720675)
[19] = qHTS assay to test for compound auto fluorescence at 535 nm (green) in HEK293 cells (AID 720680)
[20] = qHTS assay to test for compound auto fluorescence at 535 nm (green) in HepG2 cell free culture (AID 720686)

Measured: Potency

Chain of Glucocorticoid receptor (Homo sapiens) (P04150 whole entry, looked up): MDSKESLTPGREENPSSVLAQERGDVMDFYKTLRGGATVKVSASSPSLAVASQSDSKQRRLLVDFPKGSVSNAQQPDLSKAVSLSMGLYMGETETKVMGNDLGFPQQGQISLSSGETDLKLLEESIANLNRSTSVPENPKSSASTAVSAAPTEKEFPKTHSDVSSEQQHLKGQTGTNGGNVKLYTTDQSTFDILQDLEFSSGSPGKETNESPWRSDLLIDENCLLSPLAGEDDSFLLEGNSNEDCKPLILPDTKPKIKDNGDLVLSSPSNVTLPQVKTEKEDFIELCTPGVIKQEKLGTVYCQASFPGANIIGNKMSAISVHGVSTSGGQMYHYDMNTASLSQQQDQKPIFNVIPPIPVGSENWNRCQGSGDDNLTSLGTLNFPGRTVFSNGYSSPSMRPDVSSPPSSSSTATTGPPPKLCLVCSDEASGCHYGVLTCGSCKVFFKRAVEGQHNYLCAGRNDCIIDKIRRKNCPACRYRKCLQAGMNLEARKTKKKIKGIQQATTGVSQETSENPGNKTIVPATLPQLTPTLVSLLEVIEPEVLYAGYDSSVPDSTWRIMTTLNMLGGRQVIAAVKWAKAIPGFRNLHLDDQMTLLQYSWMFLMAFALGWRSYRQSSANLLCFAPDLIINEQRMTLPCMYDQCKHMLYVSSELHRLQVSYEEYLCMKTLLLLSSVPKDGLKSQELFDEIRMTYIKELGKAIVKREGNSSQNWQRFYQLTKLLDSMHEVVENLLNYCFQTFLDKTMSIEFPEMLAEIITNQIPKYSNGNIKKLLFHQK

O=c1c2ccccc2nnn1CCl
not listed: [18] | [19] | [20]
inactive: all other assays above

Cn1c(N)nc2nc[nH]c2c1=O
inactive: all assays above

O=S(=O)(O)c1ccc(O)c2ncccc12
not listed: [20]
inactive: all other assays above

COc1ccccc1OC(=O)Oc1ccccc1OC
not listed: [6]
inactive: all other assays above

Oc1ccc(Sc2ccc(O)cc2)cc1
active: [1] 57.2 µM | [6] 18.1 µM
inactive: all other assays above

O=C(CC(=O)c1ccccc1)c1ccccc1
active: [2] 11.7 µM | [5] 36.9 µM | [6] 11.7 µM
not listed: [20]
inactive: all other assays above

CC(=O)NCCCS(=O)(=O)O
not listed: [10] | [19]
inactive: all other assays above

CC(=O)O[C@H]1C[C@@H]2CC[C@@H]3[C@H](CC[C@@]4(C)[C@H]3C[C@H]([N+]3(C)CCCCC3)[C@@H]4OC(C)=O)[C@@]2(C)C[C@@H]1N1CCCCC1
not listed: [10] | [16] | [17]
inactive: all other assays above

CC(CN)CCCN (configuration not stated)
not listed: [11]
inactive: all other assays above

O=C(c1ccccc1)c1ccc2n1CCC2C(=O)O (configuration not stated)
not listed: [6] | [16] | [17]
inactive: all other assays above

C=Cc1c(C)c2cc3[nH]c(cc4nc(cc5nc(cc1[nH]2)C(C)=C5CCC(=O)O)C(CCC(=O)O)=C4C)c(C)c3C=C
not listed: [11]
inactive: all other assays above

CCOC(=O)CC(=O)c1cc(F)c(Cl)nc1Cl
not listed: [15] | [18] | [19]
inactive: all other assays above

CCN(CC)C(C)=O
not listed: [6] | [16] | [17]
inactive: all other assays above

CCCc1ccccc1
not listed: [6]
inactive: all other assays above

CCN(CCO)CCCC(C)Nc1ccnc2cc(Cl)ccc12 (configuration not stated)
inactive: all assays above
